# Many of the other results were omitted from the sample, so the strongest signals are more common in it than they were.
# B1: Siglec-F (Mus musculus), Q920G3 (protein)
# chain: MRWAWLLPLLWAGCLATDGYSLSVTGSVTVQEGLCVFVACQVQYPNSKGPVFGYWFREGANIFSGSPVATNDPQRSVLKEAQGRFYLMGKENSHNCSLDIRDAQKIDTGTYFFRLDGSVKYSFQKSMLSVLVIALTEVPNIQVTSTLVSGNSTKLLCSVPWACEQGTPPIFSWMSSALTSLGHRTTLSSELNLTPRPQDNGTNLTCQVNLPGTGVTVERTQQLSVIYAPQKMTIRVSWGDDTGTKVLQSGASLQIQEGESLSLVCMADSNPPAVLSWERPTQKPFQLSTPAELQLPRAELEDQGKYICQAQNSQGAQTASVSLSIRSLLQLLGPSCSFEGQGLHCSCSSRAWPAPSLRWRLGEGVLEGNSSNGSFTVKSSSAGQWANSSLILSMEFSSNHRLSCEAWSDNRVQRATILLVSGPKVSQAGKSETSRGTVLGAIWGAGLMALLAVCLCLIFFTVKVLRKKSALKVAATKGNHLAKNPASTINSASITSSNIALGYPIQGHLNEPGSQTQKEQPPLATVPDTQKDEPELHYASLSFQGPMPPKPQNTEAMKSVYTEIKIHKC
# Columns and labels:
# Experiment in all cases: glycan array binding signal (z-score within array); higher = stronger binding
# Settings in all cases: glycan notation: IUPAC condensed, linker removed
# [1] = target: GalNAc(a1-3)Fuc(a1-2)Gal(b1-4)GlcNAc(b1-3)[GalNAc(a1-3)Fuc(a1-2)Gal(b1-4)GlcNAc(b1-6)]GalNAc
# Method in brief: (§1)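 Columns mapping to the same glycan were averaged after glycan names were converted to IUPAC-condensed notation. The data come from 3228 arrays in the Consortium for Functional Glycomics database, limited to those with an available protein sequence. Binding is reported as a within-array Z-score averaged across arrays of one protein sequence and across linkers.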
# [2] = target: GalNAc(b1-3)GlcNAc
# Method in brief: as §1
# [3] = target: GalNAc(b1-4)Gal(b1-4)Glc
# Method in brief: as §1
# [4] = target: GlcNAc(a1-4)Gal(b1-4)GlcNAc(b1-3)Gal(b1-4)GlcNAc
# Method in brief: as §1
# [5] = target: GlcNAc(b1-3)Fuc
# Method in brief: as §1
# [6] = target: GlcNAc(b1-3)Gal(b1-4)GlcNAc(b1-3)Gal(b1-4)GlcNAc(b1-2)Man(a1-3)[GlcNAc(b1-3)Gal(b1-4)GlcNAc(b1-3)Gal(b1-4)GlcNAc(b1-2)Man(a1-6)]Man(b1-4)GlcNAc(b1-4)GlcNAc
# Method in brief: as §1
# [7] = target: GlcNAc(b1-3)Gal(b1-4)GlcNAc(b1-6)[Gal(b1-3)]GalNAc
# Method in brief: as §1
# [8] = target: GlcNAc(b1-3)GalNAc
# Method in brief: as §1
# [9] = target: Man(a1-3)[Man(a1-6)]Man
# Method in brief: as §1
# [10] = target: Neu5Ac(a2-3)Gal(b1-3)GalNAc(b1-4)[Neu5Ac(a2-3)]Gal(b1-4)Glc
# Method in brief: as §1
# [11] = target: Neu5Ac(a2-3)Gal(b1-3)[Fuc(a1-4)]GlcNAc(b1-3)Gal(b1-4)[Fuc(a1-3)]GlcNAc
# Method in brief: as §1
# [12] = target: Neu5Ac(a2-3)Gal(b1-3)[Neu5Ac(a2-3)Gal(b1-4)]GlcNAc
# Method in brief: as §1
# [13] = target: Neu5Ac(a2-3)Gal(b1-3)]Neu5Ac(a2-3)Gal(b1-4)]GlcNAc
# Method in brief: as §1
# [14] = target: Neu5Ac(a2-3)Gal(b1-4)GlcNAc(b1-2)Man(a1-3)[GlcNAc(b1-2)Man(b1-4)GlcNAc(b1-2)Man(a1-6)]Man(b1-4)GlcNAc(b1-4)GlcNAc
# Method in brief: as §1
# [15] = target: Neu5Ac(a2-3)Gal(b1-4)GlcNAc(b1-2)Man(a1-3)[Neu5Ac(a2-3)Gal(b1-4)GlcNAc(b1-2)Man(a1-6)]Man(b1-4)GlcNAc(b1-4)GlcNAc
# Method in brief: as §1
# [16] = target: Neu5Ac(a2-3)Gal(b1-4)GlcNAc(b1-2)Man(a1-3)[Neu5Ac(a2-3)Gal(b1-4)GlcNAc(b1-2)Man(a1-6)]Man(b1-4)GlcNAc(b1-4)[Fuc(a1-6)]GlcNAc
# Method in brief: as §1
# [17] = target: Neu5Ac(a2-3)Gal(b1-4)GlcNAc(b1-2)[Neu5Ac(a2-3)Gal(b1-4)GlcNAc(b1-4)]Man(a1-3)[GlcNAc(b1-4)][Neu5Ac(a2-3)Gal(b1-4)GlcNAc(b1-2)[Neu5Ac(a2-3)Gal(b1-4)GlcNAc(b1-6)]Man(a1-6)]Man(b1-4)GlcNAc(b1-4)GlcNAc
# Method in brief: as §1
# [18] = target: Neu5Ac(a2-3)Gal(b1-4)GlcNAc(b1-2)[Neu5Ac(a2-3)Gal(b1-4)GlcNAc(b1-4)]Man(a1-3)[GlcNAc(b1-4)][Neu5Ac(a2-3)Gal(b1-4)GlcNAc(b1-4)Man(a1-6)]Man(b1-4)GlcNAc(b1-4)GlcNAc
# Method in brief: as §1
# [19] = target: Neu5Ac(a2-3)Gal(b1-4)GlcNAc(b1-2)[Neu5Ac(a2-3)Gal(b1-4)GlcNAc(b1-6)]Man(a1-6)[Neu5Ac(a2-3)Gal(b1-4)GlcNAc(b1-2)Man(a1-3)][GlcNAc(b1-4)]Man(b1-4)GlcNAc(b1-4)GlcNAc
# Method in brief: as §1
# [20] = target: Neu5Ac(a2-3)Gal(b1-4)GlcNAc(b1-6)[Neu5Ac(a2-3)Gal(b1-3)]GalNAc
# Method in brief: as §1
# [21] = target: Neu5Ac(a2-3)Gal(b1-4)[Fuc(a1-3)]GlcNAc(b1-3)Gal
# Method in brief: as §1
# [22] = target: Neu5Ac(a2-3)Gal(b1-4)[Fuc(a1-3)]GlcNAc(b1-3)Gal(b1-4)[Fuc(a1-3)]GlcNAc(b1-3)Gal(b1-4)[Fuc(a1-3)]GlcNAc
# Method in brief: as §1
# [23] = target: Neu5Ac(a2-3)Gal6S(b1-4)GlcNAc
# Method in brief: as §1
# [24] = target: Neu5Ac(a2-3)Gal6S(b1-4)[Fuc(a1-3)]GlcNAc
# Method in brief: as §1
# [25] = target: Neu5Ac(a2-6)Gal(b1-4)GlcNAc(b1-2)[Neu5Ac(a2-6)Gal(b1-4)GlcNAc(b1-4)]Man(a1-3)[GlcNAc(b1-4)][Neu5Ac(a2-6)Gal(b1-4)GlcNAc(b1-4)Man(a1-6)]Man(b1-4)GlcNAc(b1-4)GlcNAc
# Method in brief: as §1
# [26] = target: Neu5Ac(a2-6)GalNAc
# Method in brief: as §1
# [27] = target: Neu5Gc(a2-3)Gal(b1-4)Glc
# Method in brief: as §1
# [28] = target: Neu5Gc(a2-3)Gal(b1-4)GlcNAc
# Method in brief: as §1
binder,measurement,setting,value
B1,glycan array binding signal (z-score),[1],-0.088
same,glycan array binding signal (z-score),[2],-0.154
same,glycan array binding signal (z-score),[3],-0.099
same,glycan array binding signal (z-score),[4],-0.146
same,glycan array binding signal (z-score),[5],-0.135
same,glycan array binding signal (z-score),[6],-0.064
same,glycan array binding signal (z-score),[7],-0.15
same,glycan array binding signal (z-score),[8],-0.12
same,glycan array binding signal (z-score),[9],-0.113
same,glycan array binding signal (z-score),[10],3.76
same,glycan array binding signal (z-score),[11],-0.066
same,glycan array binding signal (z-score),[12],2.46
same,glycan array binding signal (z-score),[13],3.65
same,glycan array binding signal (z-score),[14],2.11
same,glycan array binding signal (z-score),[15],1.94
same,glycan array binding signal (z-score),[16],2.76
same,glycan array binding signal (z-score),[17],8.27
same,glycan array binding signal (z-score),[18],5.53
same,glycan array binding signal (z-score),[19],5.76
same,glycan array binding signal (z-score),[20],0.072
same,glycan array binding signal (z-score),[21],-0.088
same,glycan array binding signal (z-score),[22],-0.109
same,glycan array binding signal (z-score),[23],13.2
same,glycan array binding signal (z-score),[24],12.9
same,glycan array binding signal (z-score),[25],-0.097
same,glycan array binding signal (z-score),[26],-0.113
same,glycan array binding signal (z-score),[27],-0.118
same,glycan array binding signal (z-score),[28],-0.126

# — the supplement of paper PMC8728848
